In the library only some 1.2% were active in any assay of this set; here they are far more common.
KCNH2 3.1 inh = KCNH2 3.1 (human) potassium channel inhibition. 340,000 compounds, 0.95% hits. U2OS KCNH2 3.1, thallium flux FluxOr; active compounds read low. activity change, % (tested at about 1.8 µM);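 active means maximum activity change below -70%; inconclusive means maximum activity change from -70% to -50%; inactive means maximum activity change above -50%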;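 further: thallium influx rate constant from kinetic fluorescence after stimulation buffer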
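Kinetic fluorescence (2 min after stimulation buffer) measures Tl+ influx through KCNH2 3.1 expressed by viral transduction in U2OS cells; the rate constant is normalized against DMSO controls serving as positive and negative references.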
hERG WT inh = KCNH2 (human, wildtype) channel inhibition. Q12809. U2OS, BacMam KCNH2, thallium flux FluxOr; active compounds read low. activity change, % at 1.84 µM. 340,000 compounds, 0.37% hits. AID 720551;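 active means maximum activity change below -70%; inconclusive means maximum activity change between -70% and -50%; inactive means maximum activity change above -50%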
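U2OS cells transduced with wild-type KCNH2 virus are loaded with FluxOr dye for 45 min, and thallium flux is measured in kinetic reads before and after stimulation buffer. Rate constants are normalized to DMSO controls.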
Tb PFK inh-1 = T. brucei PFK enzyme inhibition. O15648. T. brucei PFK, ADP-Glo luminescence. Potency, µM (highest dose often 57.5 µM), usual class: inhibitors. 330,000 compounds, 0.17% hits. AID 485367; further: nearly all actives have a fitted effect of over 60% in size
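Compounds were pin-transferred as a titration series up to 57 uM into substrate buffer (0.5 mM F6P, 0.1 mM ATP, pH 8.0), then 1.25 nM PFK was added and reactions ran 45 min before ADP-Glo detection.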
TSG101-PTAP inh = blocks PTAP/TSG101 interaction to inhibit HIV-1 budding | Q99816 | Fluorescence polarization, FITC-PTAP peptide / Tsg101 binding | Potency, µM (series often up to 115 µM), hits mostly inhibitors | 340,000 tested, under 10 active | AID 493005; active means well fitted inhibition curve with a large enough effect in the main read-out, with a control signal flat, not every such curve was filed as active; inconclusive means small, poorly fitted or top-dose-only effect, or effect the other way, or a change in a side signal; inactive means no such curve, though single readings can be large or run the other way
Target sequence (Q99816 whole entry, looked up): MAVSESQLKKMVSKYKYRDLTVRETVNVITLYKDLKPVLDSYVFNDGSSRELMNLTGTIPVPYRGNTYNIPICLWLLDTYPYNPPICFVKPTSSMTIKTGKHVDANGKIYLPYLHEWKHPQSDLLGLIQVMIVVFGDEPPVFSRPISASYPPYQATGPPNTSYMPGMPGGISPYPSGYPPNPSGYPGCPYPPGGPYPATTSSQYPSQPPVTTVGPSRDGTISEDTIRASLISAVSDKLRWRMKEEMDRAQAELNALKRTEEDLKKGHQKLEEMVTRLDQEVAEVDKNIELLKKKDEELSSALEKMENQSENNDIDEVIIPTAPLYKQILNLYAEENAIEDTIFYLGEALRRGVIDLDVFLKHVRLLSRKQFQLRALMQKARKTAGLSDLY
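FP read-out: FITC-PTAP peptide, 50 nM final, binding Tsg101 binding domain, 10 uM final; 20 min, r.t.; 10 mM HEPES pH 7.5, 0.15 M NaCl, 0.01% Tween 20, 3 mM EDTA, 0.1 mM TCEP.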
Tb PFK KinaseGlo = inhibits T. brucei PFK measured by ATP depletion; Potency, µM (doses to about 57.5 µM); Tb PFK enzyme, ATP depletion, Kinase-Glo Plus luminescence; shares compounds with Tb PFK inh-1; 1,100 compounds, 47% hits; AID 504636; calls by dose curve; further: nearly all actives have a fitted effect of over 60% in size
Tb PFK inh-2 = validation of T. brucei phosphofructokinase inhibitors; shares compounds with Tb PFK inh-1; purified T. brucei PFK, ADP-Glo luminescence, 45 min; Potency, µM (top dose mostly 57.5 µM), hits mostly inhibitors; 1,100 compounds, 41% hits; AID 504637; further: nearly all actives have a fitted effect of over 60% in size
Of the large screens only hits and unclear results are named; the others gave an inactive call (follow-up assays come after a bar, where shown). Unless noted, the call rests on the fitted dose curve; in most records, active means well fitted inhibition curve with a large enough effect; inconclusive means small, poorly fitted or top-dose-only effect, or effect the other way; inactive means flat fitted curve, though single readings scatter.

CN1C(=O)CCC2(C)C1=CCC1C2CCC2(C)C1CCC2(C)O (configuration not stated)	none (no result: Tb PFK inh-1)
CC1(C)CC(=O)C2=C(C1)OC1=C(C(=O)CC(C)(C)C1)C2c1ccc(O)cc1O	Tb PFK inh-1 inconclusive | Tb PFK KinaseGlo 1.7µM | Tb PFK inh-2 1.3µM
O=C(Nc1cnn(Cc2ccc(Cl)c(Cl)c2)c1)c1nc2ncccn2n1	Tb PFK inh-1 5.4µM | Tb PFK KinaseGlo 2.7µM | Tb PFK inh-2 5.4µM
O=[N+]([O-])c1ccc(N2CCN(c3cccc(Cl)c3)CC2)cn1	Tb PFK inh-1 12µM | Tb PFK KinaseGlo inconclusive | Tb PFK inh-2 5.4µM
CC[n+]1c(C)sc2cc(C)ccc21	Tb PFK inh-1 inconclusive | Tb PFK KinaseGlo inactive | Tb PFK inh-2 inactive
NS(=O)(=O)c1ccc(NC(=O)C2COc3ccccc3O2)cc1 (configuration not stated)	Tb PFK inh-1 21µM | Tb PFK KinaseGlo 6.7µM | Tb PFK inh-2 30µM
Cc1ccc(-n2nc(C)cc2NC(=O)COc2cc(C)cc3oc(=O)c4c(c23)CCC4)cc1	none
C[C@]12CCC3[C@@H](CCC4=CC(=O)CC[C@@]43C=O)C1CCC2=O (some centres not stated)	none
CCNc1cc(N2CCN(C)CC2)ccc1[N+](=O)[O-]	none
CCOc1ccc(C(c2c(C)[nH][nH]c2=O)c2c(C)[nH][nH]c2=O)cc1OC	Tb PFK inh-1 inconclusive | Tb PFK KinaseGlo inconclusive | Tb PFK inh-2 inactive
O=P(Nc1cccnc1)(Oc1ccccc1Cl)Oc1ccccc1Cl	none
O=C1NC(=O)N(Cc2ccccc2)C(=O)/C1=C\C=C\c1ccco1	none
O=C(C[N+]12CCC(CC1)C(CO)C2)c1ccc(Br)cc1 (configuration not stated)	none
O=[N+]([O-])c1ccc(Cc2ccccn2)cc1	Tb PFK inh-1 inconclusive | Tb PFK KinaseGlo inconclusive | Tb PFK inh-2 inconclusive
Cc1noc(NS(=O)(=O)c2ccc(NC(=O)c3cnc4scc(C)n4c3=O)cc2)c1C	Tb PFK inh-1 inconclusive | Tb PFK KinaseGlo inactive | Tb PFK inh-2 inconclusive
COc1ccc(OC)c(N=Cc2c(O)[nH]c(=O)[nH]c2=O)c1	none
CNCC(O)c1cc(OCc2ccccc2)c(OCc2ccccc2)cc1F (configuration not stated)	none (no result: KCNH2 3.1 inh, hERG WT inh, Tb PFK inh-1)
CCc1nnc(NS(=O)(=O)c2ccc(NC(=S)NC(=O)/C=C/c3ccc(OC)cc3)cc2)s1	Tb PFK inh-1 inconclusive | Tb PFK KinaseGlo inconclusive | Tb PFK inh-2 inconclusive
COC(=O)C1=C(c2cccc(OCc3ccccc3)c2)C[C@@H]2CC[C@H]1N2C(=O)NCc1ccc(Cl)cc1	none
CC(Cc1ccccc1)NC(=O)Cc1ccc([N+](=O)[O-])cc1 (configuration not stated)	Tb PFK inh-1 inconclusive
O=C(O)CC(C(=O)O)N1C(=O)/C(=C/C=C/c2ccco2)SC1=S (configuration not stated)	Tb PFK inh-1 8.5µM | Tb PFK KinaseGlo 2.1µM | Tb PFK inh-2 6µM
COC(=O)C1=C(c2ccc(F)cc2OCc2ccccc2)C[C@@H]2CC[C@H]1N2C(=O)N1CCOCC1	none
COCCN(C(=O)COC(=O)c1cc2c(s1)CCC2)c1c(N)n(Cc2ccccc2)c(=O)[nH]c1=O	Tb PFK inh-1 3.8µM | Tb PFK KinaseGlo 1.1µM | Tb PFK inh-2 1.7µM
COc1ccc(CNC(=O)CCC(=O)N2C[C@H]3C[C@H](C2)c2cccc(=O)n2C3)cc1	none
Nc1c(/C=C2/C=CC(=O)C(O)=C2)c(=O)nc2sc(CC(=O)N3CCCCC3)nn12	Tb PFK inh-1 19µM | Tb PFK KinaseGlo 2.7µM | Tb PFK inh-2 3.8µM
NNC(=O)c1ccc(Cl)cc1	none
O=C1NC(=O)N(c2ccccc2)C(=O)/C1=C/C=C/c1ccco1	Tb PFK inh-1 inconclusive
O=C(O)CCNC(=O)c1ccc(NC(=O)Cc2ccc(Cl)cc2)cc1	Tb PFK inh-1 inconclusive | Tb PFK KinaseGlo inconclusive | Tb PFK inh-2 inconclusive
O=C(CCS(=O)(=O)c1ccc(Br)cc1)Nc1ccc(Br)cc1F	Tb PFK inh-1 inconclusive | Tb PFK KinaseGlo inconclusive | Tb PFK inh-2 inconclusive
Cc1cccc(OCC(O)CN2CC2)c1 (configuration not stated)	none (no result: Tb PFK inh-1, TSG101-PTAP inh)
CCC1(c2ccc(N)cc2)CCC(=O)NC1=O (configuration not stated)	none (no result: Tb PFK inh-1)
CCCCCC1(C(C)C)C(=O)NC(=S)NC1=O	none (no result: Tb PFK inh-1)
O=C(O)C(Cc1ccccc1)N1C(=O)/C(=C/C=C/c2ccco2)SC1=S (configuration not stated)	Tb PFK inh-1 inconclusive | Tb PFK KinaseGlo 21µM | Tb PFK inh-2 inconclusive
COc1nccnc1NS(=O)(=O)c1ccc(NCc2cc(Br)ccc2O)cc1	Tb PFK inh-1 inconclusive | Tb PFK KinaseGlo inconclusive | Tb PFK inh-2 inactive
O=C(N=Nc1c(O)[nH]c(=O)[nH]c1=O)C1COc2cc3ccccc3cc2O1 (configuration not stated)	none
Cc1noc(NS(=O)(=O)c2ccc(NC(=O)COc3ccc(Cl)cc3Cl)cc2)c1C	Tb PFK inh-1 12µM | Tb PFK KinaseGlo 5.4µM | Tb PFK inh-2 12µM
NC1CCc2cc(O)c(O)cc2C1 (configuration not stated)	Tb PFK inh-1 6.7µM | Tb PFK KinaseGlo 2.7µM | Tb PFK inh-2 2.7µM
COc1ccc(CC(=O)Nc2ccc(C#N)c(Cl)c2)cc1S(=O)(=O)N1CCOCC1	none
O=c1c(O)c(-c2cc(O)c(O)c(O)c2)oc2cc(O)cc(O)c12	Tb PFK inh-1 8.5µM | Tb PFK KinaseGlo 1.9µM | Tb PFK inh-2 3.8µM
COC(=O)C1=C(c2ccc3ccccc3c2)C[C@@H]2CC[C@H]1N2C(=O)N1CCCC1	none
Cc1ccc(C)c2nc3sc(C(=O)O)cc3cc12	Tb PFK inh-1 inconclusive | Tb PFK KinaseGlo inactive | Tb PFK inh-2 inconclusive
CCN(C(=O)COC(=O)Cc1ccccc1)c1c(N)n(Cc2ccccc2)c(=O)[nH]c1=O	none
O=C1NC(=O)C(=Cc2ccc3c(c2)OCO3)C(=O)N1	none (no result: KCNH2 3.1 inh, hERG WT inh, TSG101-PTAP inh)
O=C(/C=C/c1c[nH]c2ccccc12)c1c(O)n(CCc2ccccc2)c(=O)[nH]c1=O	TSG101-PTAP inh inconclusive
COc1ccc(C=O)cc1O	none
COc1ccc(/C=N\NC(=O)C2COc3ccccc3O2)cc1O (configuration not stated)	Tb PFK inh-1 13µM | Tb PFK KinaseGlo 8.5µM | Tb PFK inh-2 12µM
COc1ccc(/C=C/C(=O)NC(=S)N2C[C@H]3C[C@H](C2)c2cccc(=O)n2C3)cc1	none
O=C(COc1ccc(Cl)cc1Cl)Nc1cccnc1	Tb PFK inh-1 inconclusive | Tb PFK KinaseGlo inconclusive | Tb PFK inh-2 inconclusive
O=C(N/N=C/c1ccc2c(c1)OCO2)C1COc2ccccc2O1 (configuration not stated)	Tb PFK inh-1 inconclusive | Tb PFK KinaseGlo 19µM | Tb PFK inh-2 21µM
Cc1ccc(NC(=O)COc2ccc(Cl)cc2Cl)cc1S(=O)(=O)N1CCOCC1	Tb PFK inh-1 inconclusive | Tb PFK KinaseGlo inconclusive | Tb PFK inh-2 inconclusive
